Values joined by “and” are separate entries in the source; they are usually repeats but may differ in a detail not shown here. Equal entries are not always repeated. Results filed as inconclusive are left out. Where a call stands in place of a potency, no number is given. A structure can be active in one record and inactive in another. Active and inactive are the calls of the source. The call rests on the fitted dose curve.
Experiment: p53 small molecule agonists, cell-based qHTS assay with rat liver microsomes (AID 1963578)
Conditions: HCT-116 p53RE-bla, beta-lactamase ratio, 16 h; series mostly up to 66 µM; activation: at the top concentration
Summary of the method: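 Quantitative HTS of the Tox21 10K library: p53RE-bla cells, rat liver microsomes plus NADPH at 0.5 mg/mL final each, 16 h at 37 C, beta-lactamase fluorescence detection.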

SMILES	activation	Potency
O=P(OCC(Br)CBr)(OCC(Br)CBr)OCC(Br)CBr (configuration not stated)	-3.29% (inactive)	
Clc1cccc(C(Cl)(Cl)Cl)n1		inactive
COP(=O)(NC(C)=O)SC (configuration not stated)		inactive
CC(C)N1C(=O)c2ccccc2NS1(=O)=O		inactive
COP(=O)(OC)OC		inactive
O=C(NC(=O)c1ccccc1Cl)Nc1ccc(OC(F)(F)F)cc1	-1.15% (inactive)	
c1ccc(C2CO2)cc1 (configuration not stated)		inactive
ClCCOCCCl		inactive
CN=C=O	0.983% (inactive)	
CC(O)CCO (configuration not stated)		inactive
CCCCON=O	-1.01% (inactive)	
Nc1ccc(Cl)cc1N	0.257% (inactive)	
C[C@H]1O[C@H](OC2[C@@H](O)[C@@H](O)C(O)[C@H](O)[C@H]2O)[C@@H](N)C[C@@H]1N=C(N)C(=O)O (some centres not stated)	1.85% (inactive)	
CCCCC(CC)C(=O)Cl (configuration not stated)		inactive
O=c1[nH]c2ccccc2n1C1CCN(CCCC(c2ccc(F)cc2)c2ccc(F)cc2)CC1		inactive
Nc1cccc2ccccc12		inactive
O=c1[nH]c2ccccc2c(=O)o1	1.87% (inactive)	

Experiment: p53 small molecule agonists, cell-based qHTS assay with human liver microsomes: qHTS cell viability counter screen (AID 1963579); further: nearly all actives have a fitted effect of over 45% in size; further: potency means the concentration at half of the fitted maximal effect
Conditions: p53RE-bla HCT-116 viability, ATP luminescence, 16 h, HLM; series mostly up to 66 µM; activity change, negative = cytotoxicity: at the top concentration
Summary of the method: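 Viability of p53RE-bla cells is measured as CellTiter-Glo luminescence following a 16 h, 37 C incubation with compound, liver microsomes from human donors and NADPH.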

SMILES	Potency	activity change, negative = cytotoxicity
CC(C)c1ccc(OP(=O)(Oc2ccc(C(C)C)cc2)Oc2ccc(C(C)C)cc2)cc1	inactive	
Clc1cccc(Cl)c1	inactive	
ClC(Cl)c1ccccc1	inactive	
O=P(OCC(Br)CBr)(OCC(Br)CBr)OCC(Br)CBr (configuration not stated)	inactive	
Clc1cccc(C(Cl)(Cl)Cl)n1	inactive	
COP(=O)(NC(C)=O)SC (configuration not stated)	inactive	
COP(=O)(OC)OC	inactive	
CCOP(=S)(OCC)Oc1nc(Cl)c(Cl)cc1Cl	inactive	
CCN(CC)C(=O)/C(Cl)=C(\C)OP(=O)(OC)OC	inactive	
CCCCCCCCCCCCCCCl		6.32% (inactive)
O=C(NC(=O)c1ccccc1Cl)Nc1ccc(OC(F)(F)F)cc1		12.7% (inactive)
c1ccc(C2CO2)cc1 (configuration not stated)	inactive	
Oc1cccc2cccnc12	inactive and 971 nM (active) and 913 nM (active)	
CN=C=O		-2.61% (inactive)
CCCCON=O		-4.3% (inactive)
CCOP(=S)(OCC)Oc1ccc([N+](=O)[O-])cc1	inactive	
C=CC(Cl)CCl (configuration not stated)	inactive	

SMILES	Potency	activity change, negative = cytotoxicity
CN(CCCC(=O)c1cccnc1)N=O		1.11% (inactive)
Nc1ccc(Cl)cc1N		0.686% (inactive)
CN(C)c1ccc(N=O)cc1		-13.4% (inactive)
Cc1ccc(N)c(C)c1	inactive	
N#CCCCCC#N	inactive	
C[C@H]1O[C@H](OC2[C@@H](O)[C@@H](O)C(O)[C@H](O)[C@H]2O)[C@@H](N)C[C@@H]1N=C(N)C(=O)O (some centres not stated)		0.067% (inactive)
CCC(C)c1ccc(O)cc1 (configuration not stated)	inactive	
CCCCC(CC)C(=O)Cl (configuration not stated)	inactive	
O=C(CCl)c1ccc(Cl)cc1Cl		19.3% [at 30.3 µM] (inactive)
O=c1[nH]c2ccccc2n1C1CCN(CCCC(c2ccc(F)cc2)c2ccc(F)cc2)CC1	28.9 µM (active) and inactive	
O=P(Oc1ccccc1)(Oc1ccccc1)Oc1ccccc1		-8.13% (inactive)
Nc1cccc2ccccc12	inactive	
Cc1[nH]c(=O)n(C(C)(C)C)c(=O)c1Cl	inactive	
CCCCCC[n+]1ccccc1	11.6 µM (active) and 9.19 µM (active) and inactive	
NN=C(N)N	inactive	
O=c1[nH]c2ccccc2c(=O)o1	inactive	
CC(C)CCCCCCOC(=O)c1ccccc1C(=O)OCCCCCCC(C)C	inactive	

Experiment: p53 small molecule agonists, cell-based qHTS assay with rat liver microsomes: qHTS cell viability counter screen (AID 1963580); further: nearly all actives have a fitted effect of over 45% in size; further: potency means the concentration at half of the fitted maximal effect
Conditions: p53RE-bla HCT-116 + rat microsomes, ATP viability, 16 h; series mostly up to 66 µM; activity change, negative = cytotoxicity: at the top concentration
Summary of the method: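 HCT-116 p53RE-bla, 4,000 cells/well, 5 h pre-incubation; cpd + rat liver microsomes 0.5 mg/mL + NADPH 0.5 mg/mL (final); 16 h, 37 C; CellTiter-Glo, 30 min RT; luminescence.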

SMILES	Potency	activity change, negative = cytotoxicity
CC(C)c1ccc(OP(=O)(Oc2ccc(C(C)C)cc2)Oc2ccc(C(C)C)cc2)cc1	inactive	
Clc1cccc(Cl)c1	inactive	
ClC(Cl)c1ccccc1	inactive	
O=P(OCC(Br)CBr)(OCC(Br)CBr)OCC(Br)CBr (configuration not stated)	inactive	
Clc1cccc(C(Cl)(Cl)Cl)n1	inactive	
COP(=O)(NC(C)=O)SC (configuration not stated)	inactive	
CC(C)N1C(=O)c2ccccc2NS1(=O)=O	inactive	
CCCCn1cc[n+](C)c1	inactive	
COP(=O)(OC)OC		-4.88% (inactive)
CCOP(=S)(OCC)Oc1nc(Cl)c(Cl)cc1Cl	inactive	
CCN(CC)C(=O)/C(Cl)=C(\C)OP(=O)(OC)OC	inactive	
CCCCCCCCCCCCCCCl		6.18% (inactive)
O=C(NC(=O)c1ccccc1Cl)Nc1ccc(OC(F)(F)F)cc1		-16.1% (inactive)
c1ccc(C2CO2)cc1 (configuration not stated)	inactive	
ClCCOCCCl	inactive	
CN=C=O		1.5% (inactive)
CC(O)CCO (configuration not stated)	inactive	
CCCCON=O		3.39% (inactive)

SMILES	Potency	activity change, negative = cytotoxicity
CCOP(=S)(OCC)Oc1ccc([N+](=O)[O-])cc1	inactive	
C=CC(Cl)CCl (configuration not stated)	inactive	
CN(CCCC(=O)c1cccnc1)N=O		7.91% (inactive)
Nc1ccc(Cl)cc1N		-3.98% (inactive)
CN(C)c1ccc(N=O)cc1	inactive	
Cc1ccc(N)c(C)c1	inactive	
C[C@H]1O[C@H](OC2[C@@H](O)[C@@H](O)C(O)[C@H](O)[C@H]2O)[C@@H](N)C[C@@H]1N=C(N)C(=O)O (some centres not stated)		19.2% (inactive)
CCC(C)c1ccc(O)cc1 (configuration not stated)	inactive	
CCCCC(CC)C(=O)Cl (configuration not stated)		0.627% (inactive)
O=C(CCl)c1ccc(Cl)cc1Cl		-10% [at 30.3 µM] (inactive)
O=c1[nH]c2ccccc2n1C1CCN(CCCC(c2ccc(F)cc2)c2ccc(F)cc2)CC1	40.8 µM (active) and inactive	
O=P(Oc1ccccc1)(Oc1ccccc1)Oc1ccccc1		-13.1% (inactive)
Nc1cccc2ccccc12	inactive	
Cc1[nH]c(=O)n(C(C)(C)C)c(=O)c1Cl		-2.15% (inactive)
CCCCCC[n+]1ccccc1	inactive	
NN=C(N)N	inactive	
O=c1[nH]c2ccccc2c(=O)o1	inactive	
CC(C)CCCCCCOC(=O)c1ccccc1C(=O)OCCCCCCC(C)C	inactive	

Source: PubChem BioAssay (Tox21)
